The results in this text go back to PubChem BioAssay.

Each structure is given as a SMILES string. The source made the active and inactive calls. Unless noted, no rule for the calls is given here.

Assay [1] has as its system XIP peptide (Xip251-270) binding. Put plainly: XIP fragment 251-270 binding compounds – biochemical, small-molecule microarray, fluorescence 635/667 nm, 0.1 µg/mL protein, primary screen (AID 1182). The note with it: fluorescent protein binding, 635 nm, higher = more signal, called active from +8 up or from −8 down.
The next assay relates to XIP peptide (Xip251-270). Put plainly: compounds binding XIP fragment 251-270 – biochemical, small-molecule microarray, fluorescence 635/667 nm, 0.5 µg/mL protein, primary screen (AID 1183). The following applies: fluorescence 635 nm, higher = more signal.
A short description of assay [2]: blood-stage malaria parasite viability loss – strain 3D7, DAPI fluorescence, 100 nL, primary screen (AID 1184).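 Also: parasites grown inside human red blood cells in medium with human serum.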 The following applies: P. falciparum 3D7 growth, 3 d, higher = more signal.
The target in assay [3] is Homeobox protein Hox-A13 (Mus musculus) (UniProt Q62424). The assay can be described thus: disruptors of Hoxa13 oligonucleotide interaction – biochemical, fluorescence polarization, labeled oligonucleotide, primary screen (AID 1185). The note with it: Hoxa13:DNA binding, 15 min, higher = more signal, called active from +8 up or from −8 down.
Sequence of Homeobox protein Hox-A13 (Mus musculus) (Q62424 whole entry, looked up): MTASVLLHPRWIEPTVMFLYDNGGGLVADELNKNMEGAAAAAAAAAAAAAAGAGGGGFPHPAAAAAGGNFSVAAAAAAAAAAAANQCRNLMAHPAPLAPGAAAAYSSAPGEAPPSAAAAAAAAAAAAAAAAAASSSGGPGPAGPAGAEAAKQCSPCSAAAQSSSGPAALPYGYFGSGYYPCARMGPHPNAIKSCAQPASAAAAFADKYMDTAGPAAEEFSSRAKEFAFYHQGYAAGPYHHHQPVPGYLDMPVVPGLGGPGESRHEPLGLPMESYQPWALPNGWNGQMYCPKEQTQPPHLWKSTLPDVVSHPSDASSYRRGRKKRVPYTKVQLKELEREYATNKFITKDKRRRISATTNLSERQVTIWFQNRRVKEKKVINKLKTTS
Assay [4] in a line: blockers of DNA damage checkpoint Chk1 activation – imaging, HeLa, hydroxyurea, phospho-Chk1 antibody, percent positive cells, primary screen (AID 1186). The note with it: hydroxyurea-induced phospho-Chk1 immunofluorescence imaging, higher = more signal.
Assay [5] in a line: blockers of DNA damage checkpoint Chk1 activation – imaging, HeLa, hydroxyurea, phospho-Chk1 nuclear intensity, primary screen (AID 1187). The following applies: hydroxyurea-induced phospho-Chk1 immunofluorescence imaging, higher = more signal.

`O=C(NCc1ccccc1)[C@@]1(CCS(=O)(=O)c2ccccc2)N=C(c2ccc(OCCCO)cc2)O[C@H]1c1ccccc1`: the values for the composite z-score (in assay [1]; in the assay on XIP peptide (Xip251-270)) were 0.429 (inactive) and 0.565, respectively. For the same molecule, the z-score in assay [2] was -2.05; in assay [3] it was -1.15 (inactive); in assay [4], -0.751 (inactive); in assay [5], -0.64 (inactive).
For the molecule `C=C(COC)/C(=C/C[C@@H](OC(C)=O)c1ccc(OCCO)cc1)c1cc(C(=O)OC)ccc1OC`, the results for the composite z-score (in assay [1]; with XIP peptide (Xip251-270)) were 2.57 (inactive) and 0.762, respectively. The z-score in assay [2] is -3.06; in assay [3], -4.45 (inactive); in assay [4] it was -0.307 (inactive); in assay [5], -0.333 (inactive).
As for `COCCOC(=O)N1C(=O)[C@@]2(c3cc(C#CC4=CCCCC4)ccc31)[C@H](C(=O)N1CCc3cc(OC)c(OC)cc3C1)[C@H]1C(=O)O[C@H](c3ccccc3)[C@H](c3ccccc3)N1[C@@H]2c1ccc(OCCO)cc1`, the composite z-score was 0.173 (inactive) in assay [1] and 0.383 in the assay with XIP peptide (Xip251-270). For the same molecule, the z-score in assay [2] is -2.09; in assay [3] it was 3.59 (inactive); in assay [4], 0.206 (inactive); in assay [5], 0.631 (inactive).
Regarding `[N-]=[N+]=NCc1ccccc1C[C@]1(C(=O)O)N=C(c2ccc(OCCCO)cc2)O[C@H]1c1ccccc1N=[N+]=[N-]`, the composite z-score was 0.525 (inactive) in assay [1] and 0.771 in the assay on XIP peptide (Xip251-270). For the same molecule, the z-score is -1.57 in assay [2], -3.84 (inactive) in assay [3], -0.1 (inactive) in assay [4] and 0.16 (inactive) in assay [5].
`CCC(CC)C(O)C1C=CC2C(=O)N(C)C(=O)C2N1Nc1ccccc1` (centres undefined): the composite z-score in assay [1] was 0.544 (inactive); in the assay with XIP peptide (Xip251-270), 0.758. Also, the z-score was 0.865 in assay [2], -3.63 (inactive) in assay [3], -0.0753 (inactive) in assay [4] and 0.0501 (inactive) in assay [5].
Regarding `COCCOC(=O)N1C(=O)[C@@]2(c3cc(C#CC4(O)CCCCCC4)ccc31)[C@H](c1ccc(O)cc1)N1[C@H](c3ccccc3)[C@H](c3ccccc3)OC(=O)[C@H]1[C@@H]2C(=O)Nc1nc2ccccc2s1`, the composite z-score in assay [1] is 1.18 (inactive); in the assay on XIP peptide (Xip251-270) it was 0.708. Also, the z-score is -0.326 in assay [2], -1.3 (inactive) in assay [3], 0.227 (inactive) in assay [4] and 0.428 (inactive) in assay [5].
Regarding `CN(C)C(=O)[C@@]1(Cc2ccccc2)N=C(c2ccc(OCCCO)cc2)O[C@H]1c1ccccc1N=[N+]=[N-]`, the composite z-score was -0.111 (inactive) in assay [1] and 0.651 with XIP peptide (Xip251-270). Also, the z-score in assay [2] is -1.93; in assay [3], -4.88 (inactive); in assay [4] it was -0.524 (inactive); in assay [5], -0.793 (inactive).
As to `CC(C)(C)OC(=O)CC[C@@]12N=C(c3ccc(OCCCO)cc3)O[C@@H]1c1ccccc1N(CCS(=O)(=O)c1ccccc1)C2=O`, the composite z-score in assay [1] was -0.204 (inactive); in the assay with XIP peptide (Xip251-270) it was 0.569. The z-score is -1.7 in assay [2], -3.42 (inactive) in assay [3], -0.739 (inactive) in assay [4] and -0.767 (inactive) in assay [5].
Turning to `O=C(NCC(F)(F)F)[C@@H]1c2ccccc2C(=O)N(C2CCCCC2)[C@H]1c1ccc(CO)cc1`, the figures for the composite z-score (in assay [1]; with XIP peptide (Xip251-270)) were 0.0572 (inactive) and 0.434, respectively. The z-score was -0.676 in assay [2], -3.32 (inactive) in assay [3], 0.142 (inactive) in assay [4] and -0.156 (inactive) in assay [5].
As for `COc1ccc(C(O)C2C=CC3C(=O)NC(=O)C3N2Nc2ccccn2)c2ccccc12` (centres undefined), the composite z-score is 0.123 (inactive) in assay [1] and -0.034 in the assay on XIP peptide (Xip251-270). Further, the z-score was 0.8 in assay [2], -1.97 (inactive) in assay [3], 0.141 (inactive) in assay [4] and -0.22 (inactive) in assay [5].
Take `C=CCC(OC(C)=O)[C@@H]1[C@@H](N(Cc2ccc(-c3cccc(C(F)(F)F)c3)o2)C(=O)Cc2ccc(F)cc2)c2cc(OCCCO)ccc2N1C(=O)Cc1ccc(OC)cc1` (some centres undefined): the composite z-score was 0.664 (inactive) in assay [1] and -0.0147 with XIP peptide (Xip251-270). Further, the z-score in assay [2] is -1.61; in assay [3], -1.69 (inactive); in assay [4], 0.0521 (inactive); in assay [5] it was 0.633 (inactive).
On to `CCCN1C(=O)[C@]2(CCS(=O)(=O)c3ccccc3)N=C(c3ccc(OCCCO)cc3)O[C@@H]2c2ccccc21`, for which the results for the composite z-score (in assay [1]; in the assay with XIP peptide (Xip251-270)) were -0.0893 (inactive) and 0.11, respectively. Besides, the z-score in assay [2] is -2.6; in assay [3], -5.36 (inactive); in assay [4], -0.701 (inactive); in assay [5] it was -0.918 (inactive).
Turning to `C=CCNC(=O)[C@@H]1[C@H]2C(=O)O[C@H](c3ccccc3)[C@H](c3ccccc3)N2[C@H](c2ccc(OCCO)cc2)[C@@]12C(=O)Nc1ccc(C#Cc3ccc(OC)cc3)cc12`, the composite z-score was 1.37 (inactive) in assay [1] and 0.792 with XIP peptide (Xip251-270). For the same molecule, the z-score is -2.28 in assay [2], -1.61 (inactive) in assay [3], 0.166 (inactive) in assay [4] and 0.143 (inactive) in assay [5].
For the molecule `C=CCC(OC(C)=O)[C@@H]1[C@@H](N(Cc2ccc(-c3ccccc3)cc2)C(=O)Cc2ccc(F)cc2)c2cc(OCCCO)ccc2N1C(=O)c1ccc(-c2ccccc2)cc1` (some centres undefined), the composite z-score in assay [1] was -0.142 (inactive); in the assay on XIP peptide (Xip251-270), 0.166. Further, the z-score in assay [2] was -1.9; in assay [3], -0.778 (inactive); in assay [4], -0.517 (inactive); in assay [5], -0.285 (inactive).
